Experiment [1] in a line: E. coli DRC41 culture turbidity changes, primary screen, E. coli filamentation inducer project, strain DRC41, OD650, 48 h (AID 1152).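 Also: E. coli MC1000 strain DRC41 lacking acrAB efflux pump and sulA.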 To be noted: E. coli DRC41 (acrAB sulA), higher = more signal, called active from +8 up or from −8 down.
Experiment [2] can be described thus: small-molecule binders of probe aLefty1, primary screen, biochemical, small-molecule microarray, 635/667 nm fluorescence (AID 1153).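 Also: score merges spot fluorescence with signal-to-noise ratio from the scanned slide images.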 To be noted: higher = more signal.
Experiment [3] is described as follows: PSAC antagonists in infected red cells, primary screen, cell-based, P. falciparum Indochina, OD700, 1 h (AID 1154). As to conditions: P. falciparum Indochina infected RBC osmotic lysis, higher = more signal, called active from +8 up or from −8 down.
A short description of experiment [4]: PSAC antagonists in infected red cells, primary screen, cell-based, P. falciparum Indochina, OD700, 2 h (AID 1155).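 Also: lysis reports solute entry through the parasite surface anion channel PSAC; channel blockers reduce lysis of infected cells.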 As to conditions: P. falciparum Indochina infected erythrocytes, osmotic lysis OD700; higher = more signal, called active from +8 up or from −8 down.
Experiment [5] can be described thus: osmotic lysis modulators in infected erythrocytes, primary screen, PSAC antagonist project, cell-based, P. falciparum Indochina, OD700, 3 h (AID 1156). To be noted: higher = more signal, called active from +8 up or from −8 down.
The nature of experiment [6]: PSAC antagonists in infected red cells, primary screen, cell-based, P. falciparum Indochina, OD700, 18 h (AID 1157). To be noted: P. falciparum Indochina infected erythrocytes, osmotic lysis OD700, 18 h; higher = more signal, called active from +8 up or from −8 down.
Experiment [7] can be described thus: modulators of S6 phosphorylation in cells, primary screen, cell-based, A549, cytoblot, luminescence, serum-stimulated (AID 1158).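 Also: serum-stimulated A549 lung adenocarcinoma cells; signal is phosphorylated S6 detected by cytoblot immunostaining with HRP secondary.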 To be noted: A549 phospho-S6 cytoblot, 5 h, higher = more signal.
For experiment [8], the target named is NADPH oxidase 2 (Homo sapiens) (UniProt P04839). Description: NOX2-dependent H2O2 signal modulators, primary screen, NOX inhibitor project, cell-based, HEK293-NOX2, PMA-stimulated, Amplex Red fluorescence (AID 1159). Also: test concentration not given here. As to conditions: 45 min, higher = more signal, called active from +8 up or from −8 down.
For experiment [9], the target named is NADPH oxidase 4 (Homo sapiens) (UniProt Q9NPH5). The experiment in a line: NOX4-dependent H2O2 signal modulators, primary screen, NOX inhibitor project, cell-based, HEK293-NOX4, tetracycline-induced, Amplex Red fluorescence (AID 1160). To be noted: 45 min, higher = more signal, called active from +8 up or from −8 down.
The target of experiment [10] is NADPH oxidase 5 (Homo sapiens) (UniProt Q96PH1). The experiment in a line: NOX5-dependent H2O2 signal modulators, primary screen, NOX inhibitor project, cell-based, HEK293-NOX5, Amplex Red fluorescence (AID 1161). To be noted: HEK293-NOX5, ionomycin, 45 min, higher = more signal.
A short description of experiment [11]: A549 cell viability effects, profiling panel, calcein-AM fluorescence, 48 h, basal (AID 1162). Also: test concentration not given here. To be noted: higher = more signal.
Experiment [12] in a line: adipocyte viability effects, profiling panel, cell-based, 3T3-L1 adipocytes, calcein-AM fluorescence, 48 h, basal (AID 1163). Also: test concentration not given here. To be noted: 3T3-L1 adipocytes viability, higher = more signal.
Experiment [13] is described as follows: HepG2 cell viability effects, profiling panel, calcein-AM fluorescence, 48 h, basal (AID 1164). Also: test concentration not given here. To be noted: higher = more signal.
Experiment [14] in a line: MM1S cell viability effects, profiling panel, calcein-AM fluorescence, 48 h, basal (AID 1165).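 Also: viability of MM1S multiple myeloma cells under basal unstimulated conditions; test concentration not given here.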 As to conditions: higher = more signal.
Experiment [15] is described as follows: basal RPMI8226 viability, no added stimulus, profiling panel, cell-based, calcein-AM fluorescence, 48 h, PK04 Diversity Set (AID 1166).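 Also: cells grown under basal conditions without added stimulus; test concentration not given here.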 To be noted: RPMI8226 myeloma viability, higher = more signal.
Experiment [16] in a line: basal HepG2 mitochondrial membrane potential changes, profiling panel, cell-based, JC-1 fluorescence, 24 h, 100 nL compound (AID 1167). Also: test concentration not given here. As to conditions: higher = more signal.
Experiment [17] is described as follows: basal 3T3-L1 adipocyte mitochondrial potential changes, profiling panel, cell-based, JC-1 fluorescence, 3T3-L1 adipocytes, 24 h, 100 nL compound (AID 1168). Also: test concentration not given here. To be noted: JC-1 mitochondrial fluorescence, higher = more signal, called active from +8 up or from −8 down.
Experiment [18] can be described thus: basal RPMI8226 mitochondrial membrane potential changes, profiling panel, cell-based, JC-1 fluorescence, 24 h, 100 nL compound (AID 1169). Also: test concentration not given here. To be noted: RPMI8226 myeloma, JC-1 mitochondrial potential fluorescence, higher = more signal.
The nature of experiment [19]: basal MM1S mitochondrial membrane potential changes, profiling panel, cell-based, JC-1 fluorescence, 24 h, 100 nL compound (AID 1170). Also: test concentration not given here. To be noted: higher = more signal.
The nature of experiment [20]: A549 lung cancer cell viability effects, profiling panel, resazurin fluorescence, 24 h, PK04 Diversity Set (AID 1171). Also: test concentration not given here. As to conditions: higher = more signal, called active from +8 up or from −8 down.

Activity calls are given as the source filed them.

NADPH oxidase 2 (Homo sapiens), sequence (P04839 whole entry, looked up): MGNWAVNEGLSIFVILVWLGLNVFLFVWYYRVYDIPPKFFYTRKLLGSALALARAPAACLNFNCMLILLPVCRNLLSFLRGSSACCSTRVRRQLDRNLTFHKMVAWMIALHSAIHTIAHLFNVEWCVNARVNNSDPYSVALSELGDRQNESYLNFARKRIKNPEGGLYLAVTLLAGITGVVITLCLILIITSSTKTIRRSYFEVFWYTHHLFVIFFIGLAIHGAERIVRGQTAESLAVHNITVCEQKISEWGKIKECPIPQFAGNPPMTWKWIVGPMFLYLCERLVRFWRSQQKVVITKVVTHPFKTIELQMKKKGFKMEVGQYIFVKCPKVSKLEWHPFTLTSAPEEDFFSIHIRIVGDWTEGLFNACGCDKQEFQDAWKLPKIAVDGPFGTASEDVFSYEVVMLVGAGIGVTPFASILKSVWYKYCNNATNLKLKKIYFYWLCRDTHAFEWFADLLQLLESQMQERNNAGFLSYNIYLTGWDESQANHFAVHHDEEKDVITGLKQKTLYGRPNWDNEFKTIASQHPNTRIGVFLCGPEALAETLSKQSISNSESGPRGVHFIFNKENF
NADPH oxidase 5 (Homo sapiens), sequence (Q96PH1 whole entry, looked up): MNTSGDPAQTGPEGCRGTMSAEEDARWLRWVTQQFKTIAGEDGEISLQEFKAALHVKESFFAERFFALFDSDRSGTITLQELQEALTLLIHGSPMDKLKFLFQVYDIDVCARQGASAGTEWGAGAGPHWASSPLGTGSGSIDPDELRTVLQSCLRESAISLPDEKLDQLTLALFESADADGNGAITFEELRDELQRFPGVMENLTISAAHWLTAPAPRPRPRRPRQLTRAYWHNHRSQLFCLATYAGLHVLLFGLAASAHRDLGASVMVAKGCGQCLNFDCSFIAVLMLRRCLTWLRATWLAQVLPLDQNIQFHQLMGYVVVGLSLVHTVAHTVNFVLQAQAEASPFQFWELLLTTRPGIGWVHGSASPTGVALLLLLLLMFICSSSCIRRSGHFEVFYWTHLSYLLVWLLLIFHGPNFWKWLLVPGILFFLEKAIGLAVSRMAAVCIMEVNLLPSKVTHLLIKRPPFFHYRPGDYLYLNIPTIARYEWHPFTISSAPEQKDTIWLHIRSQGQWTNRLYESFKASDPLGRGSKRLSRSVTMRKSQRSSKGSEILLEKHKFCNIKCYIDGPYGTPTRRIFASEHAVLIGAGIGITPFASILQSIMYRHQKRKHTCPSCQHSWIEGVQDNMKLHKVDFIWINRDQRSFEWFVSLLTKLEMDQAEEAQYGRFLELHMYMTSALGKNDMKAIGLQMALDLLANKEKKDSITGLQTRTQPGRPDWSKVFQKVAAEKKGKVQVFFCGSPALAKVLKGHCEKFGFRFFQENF
NADPH oxidase 4 (Homo sapiens), sequence (Q9NPH5 whole entry, looked up): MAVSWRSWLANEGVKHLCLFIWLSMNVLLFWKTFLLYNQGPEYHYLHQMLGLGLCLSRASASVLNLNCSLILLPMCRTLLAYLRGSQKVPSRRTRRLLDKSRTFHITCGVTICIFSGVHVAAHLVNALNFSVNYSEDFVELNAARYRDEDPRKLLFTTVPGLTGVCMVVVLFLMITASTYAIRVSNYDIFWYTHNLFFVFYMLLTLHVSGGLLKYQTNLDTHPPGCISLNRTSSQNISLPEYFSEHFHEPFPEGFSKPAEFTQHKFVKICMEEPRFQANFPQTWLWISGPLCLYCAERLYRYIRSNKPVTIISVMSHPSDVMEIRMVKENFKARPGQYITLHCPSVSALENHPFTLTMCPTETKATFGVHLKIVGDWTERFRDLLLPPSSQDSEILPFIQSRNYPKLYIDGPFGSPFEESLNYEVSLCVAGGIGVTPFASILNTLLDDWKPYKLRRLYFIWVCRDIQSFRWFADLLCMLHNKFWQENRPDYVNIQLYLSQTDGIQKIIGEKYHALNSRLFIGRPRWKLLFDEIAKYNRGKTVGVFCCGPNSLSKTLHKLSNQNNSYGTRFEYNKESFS

Consider `Cc1ccc(F)cc1S(=O)(=O)N[C@H]1CCN(Cc2ccc(OC(C)C)cc2)C1`, for which the z-score in experiment [1] is -4.19 (inactive); in [3] it was 2.31 (inactive); in [4], 0.709 (inactive); in experiment [5] it was 0.183 (inactive); in experiment [6], 0.526 (inactive); in experiment [7], -0.227. For the same compound, the z-score in experiment [8] was -1.11 (inactive); in experiment [9] it was -0.777 (inactive); in [10], -2.37; in experiment [11] it was 0.376; in [12], -0.535; in [13] it was -0.7. Also, the z-score in experiment [14] was -1.4; in experiment [15] it was -1.93; in experiment [16] it was -0.809; in [17], 0.416 (inactive); in [18], 0.0436; in experiment [19], -1.41. For the same compound, the z-score in experiment [20] is -0.477 (inactive). This compound also showed a composite z-score in [2] of -0.241.

For the compound `CCCc1cc2c(n1CCc1ccc(Cl)cc1)C(C)C1CN(C(=O)c3ccccc3)C(C)(C(=O)OC)C21` (stereo not given), the z-score in [1] was -2.41 (inactive); in [3], 2.24 (inactive); in experiment [4], 0.322 (inactive); in experiment [5], 2.8 (inactive); in experiment [6] it was 0.347 (inactive); in experiment [7], 0.0928. Further, the z-score is -2.06 (inactive) in [8]; -7.6 (inactive) in experiment [9]; -5.16 in [10]; -1.7 in [11]; 1.33 in [12]; -0.534 in experiment [13]. Moreover, the z-score in experiment [14] is -3.25; in experiment [15], -4.74; in experiment [16] it was 4.02; in [17], -1 (inactive); in experiment [18], -0.78; in [19] it was -1.19. The z-score in experiment [20] was -1.94 (inactive). The compound also registered a composite z-score in experiment [2] of 0.268.

On to `COC(=O)[C@H](Cc1ccc(O)cc1)N[C@@H](/C=C/C1CC1)[C@H](O)Cc1ccccc1`, for which the z-score is -0.571 (inactive) in [1]; 0.963 (inactive) in experiment [3]; 0.496 (inactive) in experiment [4]; 0.098 (inactive) in [5]; -0.0396 (inactive) in experiment [6]; -0.557 in experiment [7]. Further, the z-score was 0.0285 (inactive) in [8]; 0.516 (inactive) in experiment [9]; -0.929 in [10]; -0.0547 in experiment [11]; -1.21 in experiment [12]; 0.192 in experiment [13]. In addition, the z-score in experiment [14] is -1.69; in [15], -0.192; in experiment [16], -1.82; in experiment [17] it was -0.177 (inactive); in experiment [18] it was -0.512; in experiment [19], -1.01. In addition, the z-score in experiment [20] was 0.0243 (inactive). For the same compound, the composite z-score in [2] is -0.275.

Consider `COc1ccc([Si](C)(C)[C@@H]2[C@@H](CC(=O)N(CCO)Cc3ccccc3)O[C@]3(C(=O)N(Cc4ccc(N5C(=O)c6cccc7cccc5c67)cc4)c4ccccc43)[C@H]2C)cc1`, for which the z-score was -0.414 (inactive) in experiment [1]; 7.3 (inactive) in [3]; 2.33 (inactive) in experiment [4]; 0.296 (inactive) in [5]; 1.14 (inactive) in experiment [6]; 0.487 in [7]. The z-score in [8] is 1.28 (inactive); in experiment [9] it was -0.496 (inactive); in experiment [10], 2.72; in experiment [11], -0.538; in experiment [12] it was 0.427; in [13] it was -1.43. The z-score in [14] was -1.82; in experiment [15], -3.52; in experiment [16], -0.038; in experiment [17] it was 0.161 (inactive); in [18] it was -1.02; in experiment [19] it was -1.18. Besides, the z-score in experiment [20] is -1.51 (inactive). Further, the composite z-score in experiment [2] is 0.004.

On to `CCN(CC)c1ccc(N2CC=CC34O[C@@H]5C=CCCOC(=O)C5[C@H]3C(=O)N(C(C)CO)[C@@H]4C2=O)cc1` (stereo not given in full), for which the z-score in experiment [1] is -0.627 (inactive); in experiment [3], 3.66 (inactive); in [4], 0.493 (inactive); in [5], 0.988 (inactive); in experiment [6], 0.353 (inactive); in [7], -0.465. The z-score in [8] is -0.748 (inactive); in [9], 0.447 (inactive); in experiment [10], 0.772; in [11], -0.0735; in experiment [12], -0.456; in experiment [13], 0.316. Also, the z-score was 0.241 in experiment [14]; 0.333 in experiment [15]; 0.408 in experiment [16]; 0.0389 (inactive) in experiment [17]; -0.487 in experiment [18]; 0.0276 in experiment [19]. Also, the z-score in [20] was 0.586 (inactive). The same compound yielded a composite z-score in experiment [2] of 0.138.

Consider `CCCC[C@H]1OB(O)C[C@H]2C1=C(COc1ccccc1)C[C@H]1C(=O)C=CC(=O)[C@H]12`, for which the z-score in experiment [1] was 1.55 (inactive); in experiment [3] it was 1.49 (inactive); in experiment [4], 0.0962 (inactive); in experiment [5], 0.129 (inactive); in [6] it was 0.134 (inactive); in [7], -0.0871. Besides, the z-score in experiment [8] is -0.429 (inactive); in experiment [9], -1.48 (inactive); in experiment [10], -5.03; in experiment [11], 0.696; in experiment [12], -0.0337; in experiment [13] it was 0.176. Further, the z-score was -3.27 in [14]; -3.25 in experiment [15]; -1.59 in [16]; -0.201 (inactive) in [17]; -0.431 in experiment [18]; -1.08 in experiment [19]. Also, the z-score in experiment [20] was 0.121 (inactive). Further, in experiment [2], the composite z-score was -0.134.

With `CC(C)NC(=O)[C@@]1(c2ccc([N+](=O)[O-])cc2)CC(=O)N(CC23CC4CC(CC(C4)C2)C3)[C@@H]1c1ccc(CO)cc1`, the z-score in [1] was -0.323 (inactive); in experiment [3], 2.3 (inactive); in [4], 0.814 (inactive); in [5], 1.86 (inactive); in experiment [6], 0.204 (inactive); in experiment [7] it was -0.248. Also, the z-score is -0.108 (inactive) in experiment [8]; -1.02 (inactive) in [9]; -0.0647 in [10]; -1.34 in experiment [11]; 0.999 in experiment [12]; -1.72 in [13]. Moreover, the z-score was -2.06 in [14]; -3.8 in [15]; -1.38 in [16]; -0.959 (inactive) in experiment [17]; -0.6 in [18]; -0.24 in [19]. Besides, the z-score in experiment [20] was -2.03 (inactive). This compound yielded a composite z-score in experiment [2] of 1.56.

Take `CCCCC(=C=CC[C@H](O)c1ccc(CO)o1)CCO`: the z-score was -0.258 (inactive) in experiment [1]; 2 (inactive) in [3]; 0.278 (inactive) in experiment [4]; 0.517 (inactive) in [5]; 0.134 (inactive) in [6]; -0.189 in experiment [7]. Besides, the z-score was 0.802 (inactive) in experiment [8]; -0.0669 (inactive) in experiment [9]; -0.395 in experiment [10]; -0.231 in [11]; -0.652 in experiment [12]; 0.115 in experiment [13]. For the same compound, the z-score in experiment [14] was -0.562; in experiment [15], -0.0295; in experiment [16], -0.787; in experiment [17] it was -0.848 (inactive); in [18], -0.0527; in experiment [19] it was -0.534. Moreover, in experiment [20], the z-score was -0.598 (inactive). Further, in [2], the composite z-score is -0.0445.

The record behind these values is PubChem BioAssay.
